Experimental data from PubChem BioAssay AID1159580 (chemical genetic matrix, 2015).
Among all 5,500 compounds or so, about 2,000 (36%) were called active. Roughly 18% stayed inconclusive and do not appear here. No stated cut-off is given here; in the data, active means normalized growth mostly below about 0.91 (no sharp cut-off); inconclusive means no clear call, values can overlap the other calls; inactive means mostly above about 0.92. The list shows a part of the results.

Assay: chemical genetic growth profiling, strain panel (AID 1159580);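 further: tested at 20 µM; growth read once vehicle control cultures reached saturation at 30 °C; 1 = growth at the plate median or of vehicle wells; lower values mean less growth of the strain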
Details: S. cerevisiae deletion strains, growth OD

Measured: normalized growth

COc1cc(O)c(C(=O)/C=C/c2ccccc2)c(OC)c1
inactive: locus YAL021C, strain ccr4, hits give low values 0.998 | locus YAL026C, strain drs2, hits give low values 0.945 | locus YAL030W, strain snc1, hits give low values 0.941 | locus YBL061C, strain skt5, hits give low values 0.928 | locus YBR021W, strain FUR4, hits give low values 0.895 | locus YBR171W, strain sec66, hits give low values 0.957 | locus YBR229C, strain ROT2, hits give low values 0.942 | locus YBR231C, strain swc5, hits give low values 0.917 | locus YCL029C, strain bik1, hits give low values 0.923 | locus YCL061C, strain MRC1, hits give low values 0.922 | locus YCL069W, strain vba3, hits give low values 0.946 | locus YCR088W, strain abp1, hits give low values 0.96 | locus YDL005C, strain med2, hits give low values 0.98 | locus YDL035C, strain GPR1, hits give low values 0.907 | locus YDL040C, strain nat1, hits give low values 0.937 | locus YDL101C, strain DUN1, hits give low values 0.916 | locus YDL185W, strain tfp1, hits give low values 0.945 | locus YDR001C, strain nth1, hits give low values 0.947 | locus YDR069C, strain doa4, hits give low values 0.963 | locus YDR159W, strain sac3, hits give low values 0.975 | locus YDR162C, strain NBP2, hits give low values 0.947 | locus YDR297W, strain sur2, hits give low values 0.947 | locus YDR334W, strain swr1, hits give low values 0.972 | locus YDR335W, strain msn5, hits give low values 0.949 | locus YDR388W, hits give low values 0.932 | locus YEL003W, strain gim4, hits give low values 0.914 | locus YEL037C, strain rad23, hits give low values 0.948 | locus YEL061C, strain CIN8 (second series), hits give low values 0.966 | locus YER016W, strain bim1, hits give low values 0.945 | locus YER111C, strain swi4, hits give low values 0.987 | locus YER167W, strain BCK2, hits give low values 0.95 | locus YFR010W, strain ubp6, hits give low values 0.944 | locus YGL078C, strain dbp3, hits give low values 0.943 | locus YGL167C, strain pmr1, hits give low values 0.921 | locus YGL173C, strain kem1, hits give low values 0.921 | locus YGL227W, strain vid30, hits give low values 0.968 | locus YHR013C, strain ard1, hits give low values 1.01 | locus YHR027C, strain rpn1, hits give low values 0.942 | locus YHR030C, strain SLT2, hits give low values 0.924 | locus YIL066C, strain RNR3, hits give low values 0.867 | locus YIL073C, strain SPO22, hits give low values 0.733 | locus YIL125W, strain kgd1, hits give low values 0.944 | locus YJL092W, strain hpr5, hits give low values 0.945 | locus YJL095W, strain BCK1 (second series), hits give low values 0.945 | locus YJL115W, strain asf1, hits give low values 0.979 | locus YJL134W, strain LCB3, hits give low values 0.953 | locus YJL154C, strain vps35, hits give low values 0.975
active: locus YAL013W, strain DEP1, hits give low values 0.897 | locus YBR009C, strain hhf1, hits give low values 0.846 | locus YBR023C, strain chs3, hits give low values 0.893 | locus YBR279W, strain paf1, hits give low values 0.894 | locus YCL011C, strain gbp2, hits give low values 0.867 | locus YCL016C, strain dcc1, hits give low values 0.861 | locus YDL074C, strain BRE1, hits give low values 0.682 | locus YDL134C, strain PPH21, hits give low values 0.807 | locus YDL192W, strain arf1, hits give low values 0.796 | locus YDR101C, strain arx1, hits give low values 0.857 | locus YDR137W, strain rgp1, hits give low values 0.717 | locus YDR195W, strain ref2 1.18 [resistant] | locus YDR318W, strain mcm21, hits give low values 0.816 | locus YDR392W, strain spt3, hits give low values 0.373 | locus YDR502C, strain sam2, hits give low values 0.819 | locus YER015W, strain faa2, hits give low values 0.89 | locus YER110C, hits give low values 0.863 | locus YER155C, strain BEM2 (second series), hits give low values 0.807 | locus YER155C, strain BEM2, hits give low values 0.625 | locus YGL086W, strain mad1, hits give low values 0.794 | locus YGL240W, strain doc1, hits give low values 0.819 | locus YGL248W, strain PDE1, hits give low values 0.8 | locus YGL253W, strain hxk2, hits give low values 0.85 | locus YGR135W, strain pre9, hits give low values 0.83 | locus YGR229C, strain SMI1, hits give low values 0.681 | locus YGR252W, strain gcn5, hits give low values 0.667 | locus YHR079C, strain IRE1 (second series), hits give low values 0.909 | locus YHR094C, strain hxt1, hits give low values 0.917 | locus YHR129C, strain ARP1, hits give low values 0.857 | locus YHR142W, strain chs7, hits give low values 0.791 | locus YHR200W, strain rpn10, hits give low values 0.891 | locus YIR030C, strain dcg1, hits give low values 0.898 | locus YJL095W, strain BCK1, hits give low values 0.574 | locus YJL129C, strain trk1, hits give low values 0.779 | locus YJL164C, strain tpk1, hits give low values 0.858 | locus YJL166W, strain qcr8, hits give low values 0.792
